The panel holds about 83,000 compounds, 20% with a hit somewhere; the sample as a whole holds those more often.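 Results are percent growth after 48 hours of single-concentration exposure. 100 means growth as in untreated cells, lower positive values show inhibition; negative values down to -100 show cell death.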 Unmarked numbers belong to inactive results. Calls of active or inactive are those of the source. How the source made its calls: active means growth percent below 10; inactive means the rest.

Some test systems named below: DU-145 prostate; K-562 leukemia; MALME-3M melanoma; MDA-MB-231 breast; RXF 393 renal; SF-268 CNS; SF-295 CNS; SF-539 CNS; UACC-257 melanoma; M14 melanoma.
Common to all, as to experiment: NCI-60 one-dose screen, 48 h (100 = growth as untreated, 0 = no growth, -100 = all killed)
Details in all cases: 10 µM unless noted

On to `CN([O-])c1nc(N(C)[O-])nc(N2CCOCC2)n1.CN([O-])c1nc(N(C)[OH2+])nc(N2CCOCC2)n1.[Fe+3]`, for which the growth is 63.1% [100 µM] in the test on DU-145 prostate; 16.7% [100 µM] in the test on K-562 leukemia; 118% [100 µM] in the test with MALME-3M melanoma; 110% [100 µM] in the test on MDA-MB-231 breast; 75.5% [100 µM] in the test with RXF 393 renal; -14.2% [100 µM] (active) in the test on SF-268 CNS. In addition, the growth is 10.3% [100 µM] in the test on SF-295 CNS, 108% [100 µM] in the test on SF-539 CNS, 96.2% [100 µM] with UACC-257 melanoma and 91.7% [100 µM] in the test on M14 melanoma.

Take `O=C(Nc1nn(-c2ccc(Cl)cc2Cl)nc1-c1ccccc1)c1ccccc1`: the growth in the test on DU-145 prostate is 131%; in the test on K-562 leukemia, 91.9%; in the test with MALME-3M melanoma, 80.2%; with MDA-MB-231 breast it was 98.3%; in the test on RXF 393 renal, 111%; in the test with SF-268 CNS, 107%. The growth was 56.9% with SF-295 CNS, 121% with SF-539 CNS, 106% in the test on UACC-257 melanoma and 87.1% with M14 melanoma.

For the compound `CCS/C(Nc1ccccc1)=C(\C#N)C(=O)N/N=C/c1ccc(Cl)cc1Cl`, the growth in the test on DU-145 prostate is 20%; in the test with K-562 leukemia, 7.35% (active); in the test with MALME-3M melanoma, 38.1%; with MDA-MB-231 breast, 39%; in the test with RXF 393 renal it was 2.63% (active); with SF-268 CNS, 34%. Further, the growth was 17% in the test on SF-295 CNS, 4.25% (active) in the test with SF-539 CNS, 51.9% with UACC-257 melanoma and 21% with M14 melanoma.

In the case of `O=C(NNC(=O)c1ccc(-n2cc(-c3ccccc3)nn2)cc1)Nc1ccccc1`, the growth in the test on DU-145 prostate was 106%; in the test with K-562 leukemia, 105%; in the test on MALME-3M melanoma, 113%; in the test with MDA-MB-231 breast, 108%; in the test on RXF 393 renal it was 103%; in the test on SF-268 CNS, 90.2%. In addition, the growth with SF-295 CNS was 101%; in the test with SF-539 CNS, 96%; with UACC-257 melanoma it was 103%; in the test with M14 melanoma, 97.6%.

Consider `Cc1ccc(-c2nc3nc(-c4ccc(F)cc4)nc(N4CCNCC4)c3o2)cc1`, for which the growth was 41.7% with DU-145 prostate; -53.1% (active) in the test on K-562 leukemia; 107% with MALME-3M melanoma; -29.1% (active) in the test on MDA-MB-231 breast; 109% in the test with RXF 393 renal; 96.7% with SF-268 CNS. Also, the growth in the test on SF-295 CNS is 91.6%; in the test with SF-539 CNS it was -72.3% (active); in the test with UACC-257 melanoma, 105%; with M14 melanoma, -70.9% (active).

Turning to `CCN(CC)CCOc1ccc(C(=C(C)c2ccc(Cl)cc2)c2ccc(OCCN(CC)CC)cc2)cc1`, the growth was -36.4% (active) in the test on DU-145 prostate; -37.2% (active) in the test on K-562 leukemia; -84.1% (active) with MALME-3M melanoma; -84.9% (active) in the test with MDA-MB-231 breast; -73.7% (active) with RXF 393 renal; -37.9% (active) in the test on SF-268 CNS. Further, the growth was -77.6% (active) with SF-295 CNS, -92.6% (active) in the test on SF-539 CNS, -69.9% (active) with UACC-257 melanoma and -89.8% (active) with M14 melanoma.

With `COc1ccc(/C=N/C2=C(C#N)C(c3cccc(Cl)c3)c3c(ccc4ccccc34)O2)cc1` (stereo not given), the growth is 55.7% in the test on DU-145 prostate; 11.1% in the test on K-562 leukemia; 44.5% in the test on MALME-3M melanoma; 38% in the test with MDA-MB-231 breast; 26.5% in the test with RXF 393 renal; 45.9% in the test on SF-268 CNS. The growth in the test with SF-295 CNS is 21.8%; in the test on SF-539 CNS, 7.29% (active); with UACC-257 melanoma, 62.6%; in the test with M14 melanoma it was 15.6%.

Consider `CN(C)CCCC1(c2ccc(F)cc2)OCc2cc(-c3cccc4[nH]ccc34)ccc21` (stereo not given), for which the growth was 18.9% in the test with DU-145 prostate; -4.22% (active) in the test on K-562 leukemia; -91.6% (active) with MALME-3M melanoma; 40.8% in the test on MDA-MB-231 breast; 37.6% in the test with RXF 393 renal; 41% in the test on SF-268 CNS. Moreover, the growth with SF-295 CNS was 20%; in the test with SF-539 CNS it was 14%; in the test with UACC-257 melanoma it was -5.65% (active); in the test on M14 melanoma, -68.4% (active).

`CCCCCCCCn1ccc2cc(NC(=O)Cn3cc(CN4CCCCC4)nn3)ccc21`: the growth is 52.2% with DU-145 prostate; -13.5% (active) in the test with K-562 leukemia; -88.3% (active) with MALME-3M melanoma; -37.1% (active) with MDA-MB-231 breast; -72% (active) in the test with RXF 393 renal; 21.3% with SF-268 CNS. For the same compound, the growth is -66.5% (active) in the test with SF-295 CNS, -42.3% (active) in the test on SF-539 CNS, -49.5% (active) in the test on UACC-257 melanoma and -79.8% (active) in the test on M14 melanoma.

On to `Nc1c(C(=O)Nc2ccncc2)sc2nc3c(cc12)CCCCCC3`, for which the growth is 93.2% with DU-145 prostate; 64% in the test on K-562 leukemia; 108% in the test with MALME-3M melanoma; 103% in the test on MDA-MB-231 breast; 88.5% with RXF 393 renal; 100% in the test on SF-268 CNS. The growth in the test with SF-295 CNS is 82.3%; in the test with SF-539 CNS it was 79.9%; in the test on UACC-257 melanoma it was 91.1%; in the test on M14 melanoma, 100%.

In the case of `C=C1C(=O)O[C@H]2[C@H]1CC/C(COC(=O)NCc1cc[nH]c1)=C\CC[C@@]1(C)O[C@@H]21`, the growth with DU-145 prostate was 12.4%; in the test on K-562 leukemia, 16.6%; in the test on MALME-3M melanoma it was 84.2%; with MDA-MB-231 breast, 35.4%; in the test on RXF 393 renal, 31.1%; in the test with SF-268 CNS, 64.9%. In addition, the growth in the test with SF-295 CNS was 83.5%; in the test on SF-539 CNS, 50.8%; with UACC-257 melanoma, 59.1%; in the test with M14 melanoma, 32.7%.

`Fc1ccc(-c2nn(-c3ccccc3)cc2-c2nc3ccccc3o2)cc1`: the growth with DU-145 prostate is 90.1%; with K-562 leukemia, 37.5%; with MALME-3M melanoma, 63.6%; in the test on MDA-MB-231 breast, 59.1%; in the test with RXF 393 renal it was 105%; with SF-268 CNS, 58.5%. Further, the growth with SF-295 CNS was 45.4%; with SF-539 CNS, 91.7%; in the test on UACC-257 melanoma, 102%; with M14 melanoma, 48.2%.

Regarding `Cc1cccc(N2CCN(CC(O)COc3ccc(Cl)cc3)CC2)c1` (stereo not given), the growth with DU-145 prostate was 115%; with K-562 leukemia, 82.9%; with MALME-3M melanoma, 146%; in the test with MDA-MB-231 breast it was 94.5%; in the test with RXF 393 renal it was 107%; in the test with SF-268 CNS, 105%. Further, the growth in the test with SF-295 CNS was 82.3%; with SF-539 CNS, 101%; in the test with UACC-257 melanoma, 108%; in the test on M14 melanoma, 95.9%.

For the compound `OCCOCCN(Cc1ccccn1)Cc1cc(I)cc(I)c1O`, the growth with DU-145 prostate was 87.8%; in the test with K-562 leukemia, 107%; with MALME-3M melanoma it was 87.8%; in the test with MDA-MB-231 breast, 96%; in the test on RXF 393 renal it was 81.1%; in the test with SF-268 CNS it was 81.4%. In addition, the growth is 59.3% in the test on SF-295 CNS, 90.8% in the test on SF-539 CNS, 104% in the test on UACC-257 melanoma and 81.1% in the test on M14 melanoma.

The values are drawn from PubChem BioAssay (NCI).
